Mtb hypoxia rep = PubChem AID 1159583; M. tuberculosis hypoxia-regulated fluorescent reporter, fluorescence; fluorescence inhibition, % (test concentration not listed); actives 0.1% (n = 300,000); in the data active = fluorescence inhibition mostly above about 23%, no sharp cut-off; inactive = mostly below about 17%
Sa ugtP lethal = growth inhibition of ugtP-null S. aureus, primary screen, RN4220 ugtP deletion, OD600 | actives 0.54% (n = 330,000) | 16 h | growth inhibition, % (concentration not given with the values); in the data active = growth inhibition above about 68%;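 also: plate controls were untreated wells for no effect and antibiotic for full effect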
RN4220 kill = growth inhibition of S. aureus RN4220, primary screen, OD600; 16 h; inhibition, % (test concentration not listed); actives 0.33% (n = 330,000); in the data active = inhibition above about 85%;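 also: plate controls were untreated cells for no effect and reference antibiotic for full effect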
SSB-PriA inh = inhibitors of Klebsiella pneumoniae PriA binding to SSB C-terminal tail, primary screen, biochemical, AlphaScreen | actives 0.6% (n = 430,000) | inhibition, % at 33 µM | AlphaScreen SSBct-PriA binding, biotinylated peptide; in the data active = inhibition mostly above about 37%, no sharp cut-off; inactive = mostly below about 20%;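 also: plate controls were negative control peptide for no effect and reference peptide for full effect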
Starred values were filed as active, the others as inactive; nt = no result shown; ! = a repeat was not active. Compounds with a hit are over-represented: about 1.1% of the library has one in this group of screens.

SMILES	Mtb hypoxia rep	Sa ugtP lethal	RN4220 kill	SSB-PriA inh
COc1ccc(SCC2CCN(C(=O)c3cccc(N(C)C)c3)CC2)cc1	nt	nt	nt	42*
c1ccc(-c2nc(NC3CCCCC3)c3ccccc3n2)nc1	nt	nt	nt	57*
c1nc(SCc2ccc3c(c2)OCO3)c2c3c(sc2n1)CCCCC3	nt	nt	nt	-11
O=C(Nc1nc(-c2ccncc2)cs1)c1ccco1	nt	-12	-8	-13
Cc1nn(-c2ccccc2)c(C)c1C=NNc1nc2ccccc2[nH]1	-3	1	-6	56*
O=C(Nc1nnc(-c2ccc(F)cc2)o1)c1cc(Cl)sc1Cl	6	99*	100*	1
CCCCCCCCCOc1ccc(-c2ncc(CCCCCCCCC)cn2)cc1	nt	nt	nt	-9
CC(C)(C)C1CCc2c(sc(NC(=O)CSc3ncn[nH]3)c2C#N)C1 (configuration not stated)	-9	88*	-13	-4
Cc1cc(CNS(=O)(=O)Cc2ccccc2)nc(N(C)C)n1	nt	nt	nt	-2
COc1cccc(NCc2cc(=O)oc3cc(C)c(O)cc23)c1	-2	100*	97*	-10
O=[N+]([O-])c1cccc(S(=O)(=O)Nc2ccc(S(=O)(=O)Nc3nccs3)cc2)c1	16	8	6	-5
CCc1ccc2nc(N(CCN(C)C)C(=O)c3ccc4ccccc4c3)sc2c1	6	-6	-2	21
Cc1ccc(CSC(Nc2ccc(F)cc2)=C(C#N)C#N)cc1	0	97*	97*	-5
O=C(NCCCn1ccnc1)C(=O)NCC1OCCCN1S(=O)(=O)c1ccc(Cl)cc1 (configuration not stated)	-5	5	2	-9
CCCN1CCCc2cc(CCNC(=O)C(C)C)ccc21	nt	nt	nt	59
O=C(Nc1cccc(-c2cn3ccsc3n2)c1)c1ccc(F)cc1	nt	nt	nt	29
CCCCCCCCCC(=O)NNC(=O)c1c(O)c2ccccc2n(CC)c1=O	4	101*	97*	-16
CNc1nc(-c2ccccn2)nnc1-c1ccccc1	nt	4	0	91*
COc1ccc(Br)c(C(=O)NCCn2ccnc2-c2ncccn2)c1	nt	nt	nt	91*
COc1ccc(NC(=S)Nc2ncccc2C)c(OC)c1	9	-8	2	46*
CC(C)(C)C1CCC(=NNc2ccc(S(N)(=O)=O)cc2[N+](=O)[O-])CC1 (configuration not stated)	0	9	-2	45*
CCN1CCN(c2cc(N3CCc4ccccc4C3)c([N+](=O)[O-])cc2F)CC1	nt	nt	nt	83*
COc1cccc(-c2nnc(NC(=O)c3cccc(F)c3)o2)c1	-2	98*	98*	-3
COCCN(C(=O)COC(=O)c1nc(Cl)ccc1Cl)c1c(N)n(Cc2ccccc2)c(=O)[nH]c1=O	-4	-3	-2	-6
Cc1ccc(-n2nc(C)c3c(C)c(CCC(=O)NCc4ccco4)c(C)nc32)cc1	8	11	-3	96*
SMILES	Mtb hypoxia rep	Sa ugtP lethal	RN4220 kill	SSB-PriA inh
O=C(c1ccc(NC(=S)Nc2ccc(Cl)c(Cl)c2)cc1)N1CCCC1	4	100*	101*	-18
Cc1ccc(NCCNC(=O)COc2ccccc2)nn1	nt	nt	nt	0
CCc1ccccc1-n1nnc(-c2nc(-c3ccccc3C)no2)c1N	nt	nt	nt	4
COC1(CNS(=O)(=O)c2ccccc2Br)Cc2ccccc2C1	nt	nt	nt	-3
C[C@H](NC(=O)c1ccco1)C(=O)Nc1nc(-c2ccccn2)cs1	8	-1	2	53*
COc1ccc(-c2cc3c(=O)n(CC(=O)Nc4cccc(Cl)c4)nc(C)n3n2)cc1	nt	nt	nt	44*
COc1cc(NC(=O)Nc2cccc(Cl)c2)c(OC)cc1NC(=O)CN1CCCCC1	11	38	36	50*
O=c1c2ccccc2nc(/C=C/c2ccc(O)cc2)n1-c1ccccc1O	-1	91*	95*	-6
CC1CCC(C(C)C)C(OC(=O)C[n+]2cccc(C(N)=O)c2)C1 (configuration not stated)	nt	-1	0	-20
O=C(NCc1ccnc(-c2ccsc2)c1)C1CCCC1	nt	nt	nt	-6
O=C(Nc1nc(CN2CCc3ccccc3C2)cs1)c1c(F)cccc1Cl	nt	nt	nt	11
Cc1onc(-c2ccccc2Cl)c1C(=O)Nc1nnc(SCC(=O)Nc2cc(C(F)(F)F)ccc2Cl)s1	nt	nt	nt	3
Cc1cccc(OC2CCN(C(=O)COc3ccccc3F)CC2)n1	nt	nt	nt	-26
COc1ccccc1CNc1nc2nc(C)c(Cl)c(=O)n2[nH]1	0	1	0	-10
Cc1ccc2nc(N(CCCN(C)C)C(=O)c3ccc4c(c3)CCCC4)sc2c1	17	-22	-3	26
Cc1cccc(C(=O)Nc2nc(-c3ccccn3)cs2)c1C	nt	nt	nt	73*
CC(=O)c1c(C)n([O-])c2ccc(C)cc2[n+]1=O	64*	13	16	10
O=S(=O)(c1ccc(Cl)s1)N1CCC(CSCc2ccco2)CC1	nt	nt	nt	0
CN(C1CC1)S(=O)(=O)c1ccc(C(=O)Nc2nnc(Cc3cccs3)o2)cc1	nt	nt	nt	74*
Cc1onc(-c2c(Cl)cccc2Cl)c1C(=O)NC1C(=O)N2C1SC(C)(C)C2C(=O)O (configuration not stated)	8	100*	101*	-13
O=c1c(NCc2ccc(F)cc2)nccn1-c1ccc(Br)cc1	nt	nt	nt	-2
O=C(NCCc1cccs1)c1n[nH]nc1-c1ccccc1	nt	nt	nt	-12
COc1cc(NC(=O)CSc2ccc(-c3ccccn3)nn2)cc(OC)c1	9	-2	1	78*
CCCCN(CC)S(=O)(=O)c1ccc(C(=O)Nc2nnc(CSC)o2)cc1	5	17	47	12
COc1ccc(OC)c(Nc2nc(CC(=O)NCc3ccccc3OC)cs2)c1	nt	nt	nt	17*
SMILES	Mtb hypoxia rep	Sa ugtP lethal	RN4220 kill	SSB-PriA inh
Cn1cc(S(=O)(=O)N2CCCN(C(=O)c3cc(=O)c4ccccc4o3)CC2)cn1	nt	nt	nt	-10
Cc1ccc(NC(=O)CS(=O)(=O)c2cn(C)c3ccccc23)c(C)c1	9	7	1	104*
COc1ccc2sc(N(CCCN(C)C)C(=O)c3ccc(S(=O)(=O)N4CCCc5ccccc54)cc3)nc2c1	9	-16	-8	36*!
Clc1ccc(-c2nc3ccccc3nc2-c2ccccc2)cc1	6	89*	-5	-2
Cc1ccc(S(=O)(=O)N2CCOCC2)cc1NC(=O)CSc1ccc(Cl)cc1	3	4	3	-4
CCC(C)N=Cc1c(Nc2ccccc2)nc2c(C)cccn2c1=O (configuration not stated)	51*	13	6	5
